The values below come from ChEMBL document CHEMBL5724796, “Tm Shift (DSF) assay results for EUbOPEN Chemogenomics Library” (2024).

Molecules are shown by their SMILES.

Holding throughout (details): Compound concentration 20.0 uM
Test [1] deals with Tyrosine-protein kinase ABL1 (Homo sapiens) (UniProt P00519).
Test [2] concerns the target Bromodomain-containing protein 4 (Homo sapiens) (UniProt O60885).
The target in test [3] is Cyclin-dependent kinase 2 (Homo sapiens) (UniProt P24941).
In test [4] the target is Casein kinase I isoform delta (Homo sapiens) (UniProt P48730).
Casein kinase I isoform delta (Homo sapiens), sequence (P48730 whole entry, looked up, canonical isoform): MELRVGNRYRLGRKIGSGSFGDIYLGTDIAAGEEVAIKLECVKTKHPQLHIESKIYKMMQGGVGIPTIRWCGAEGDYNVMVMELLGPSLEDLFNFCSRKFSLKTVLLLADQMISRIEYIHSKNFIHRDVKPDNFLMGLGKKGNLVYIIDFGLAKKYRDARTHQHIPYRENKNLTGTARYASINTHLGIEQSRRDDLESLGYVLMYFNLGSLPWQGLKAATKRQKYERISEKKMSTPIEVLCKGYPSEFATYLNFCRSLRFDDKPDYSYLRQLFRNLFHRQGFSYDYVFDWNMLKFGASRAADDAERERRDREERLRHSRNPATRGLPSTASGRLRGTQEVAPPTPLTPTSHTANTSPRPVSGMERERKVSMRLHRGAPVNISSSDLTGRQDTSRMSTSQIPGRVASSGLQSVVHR
For test [5], the target named is Glycogen synthase kinase-3 beta (Homo sapiens) (UniProt P49841).
Glycogen synthase kinase-3 beta (Homo sapiens), sequence (P49841 whole entry, looked up): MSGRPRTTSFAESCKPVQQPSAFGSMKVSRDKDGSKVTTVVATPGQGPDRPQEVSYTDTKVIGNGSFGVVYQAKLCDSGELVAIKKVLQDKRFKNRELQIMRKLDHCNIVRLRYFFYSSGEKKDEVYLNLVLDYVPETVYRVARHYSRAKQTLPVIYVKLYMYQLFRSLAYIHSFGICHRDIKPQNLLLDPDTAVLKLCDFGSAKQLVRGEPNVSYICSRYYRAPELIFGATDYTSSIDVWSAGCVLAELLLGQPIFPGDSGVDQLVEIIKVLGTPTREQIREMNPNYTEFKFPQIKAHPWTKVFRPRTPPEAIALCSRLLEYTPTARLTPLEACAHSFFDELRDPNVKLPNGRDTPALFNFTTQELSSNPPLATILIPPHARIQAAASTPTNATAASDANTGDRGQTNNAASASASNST
Test [6] concerns the target Mitogen-activated protein kinase 1 (Homo sapiens) (UniProt P28482).
For test [7], the target named is T1, Aurora kinase A (Homo sapiens) (UniProt O14965).
T1 sequence (whole entry): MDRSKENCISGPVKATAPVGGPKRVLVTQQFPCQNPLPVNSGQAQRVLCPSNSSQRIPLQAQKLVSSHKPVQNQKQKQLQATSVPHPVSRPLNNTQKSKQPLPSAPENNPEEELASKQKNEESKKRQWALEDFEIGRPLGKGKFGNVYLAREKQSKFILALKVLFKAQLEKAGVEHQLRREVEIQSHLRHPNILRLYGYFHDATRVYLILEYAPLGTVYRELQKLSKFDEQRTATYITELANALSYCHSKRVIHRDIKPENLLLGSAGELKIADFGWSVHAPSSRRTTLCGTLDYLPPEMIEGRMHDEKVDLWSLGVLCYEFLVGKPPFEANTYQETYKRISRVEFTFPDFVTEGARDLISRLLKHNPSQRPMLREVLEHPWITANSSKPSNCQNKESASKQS

In test [8] the target is T2, Transcription intermediary factor 1-alpha (Homo sapiens) (UniProt O15164).
T2 sequence (whole entry): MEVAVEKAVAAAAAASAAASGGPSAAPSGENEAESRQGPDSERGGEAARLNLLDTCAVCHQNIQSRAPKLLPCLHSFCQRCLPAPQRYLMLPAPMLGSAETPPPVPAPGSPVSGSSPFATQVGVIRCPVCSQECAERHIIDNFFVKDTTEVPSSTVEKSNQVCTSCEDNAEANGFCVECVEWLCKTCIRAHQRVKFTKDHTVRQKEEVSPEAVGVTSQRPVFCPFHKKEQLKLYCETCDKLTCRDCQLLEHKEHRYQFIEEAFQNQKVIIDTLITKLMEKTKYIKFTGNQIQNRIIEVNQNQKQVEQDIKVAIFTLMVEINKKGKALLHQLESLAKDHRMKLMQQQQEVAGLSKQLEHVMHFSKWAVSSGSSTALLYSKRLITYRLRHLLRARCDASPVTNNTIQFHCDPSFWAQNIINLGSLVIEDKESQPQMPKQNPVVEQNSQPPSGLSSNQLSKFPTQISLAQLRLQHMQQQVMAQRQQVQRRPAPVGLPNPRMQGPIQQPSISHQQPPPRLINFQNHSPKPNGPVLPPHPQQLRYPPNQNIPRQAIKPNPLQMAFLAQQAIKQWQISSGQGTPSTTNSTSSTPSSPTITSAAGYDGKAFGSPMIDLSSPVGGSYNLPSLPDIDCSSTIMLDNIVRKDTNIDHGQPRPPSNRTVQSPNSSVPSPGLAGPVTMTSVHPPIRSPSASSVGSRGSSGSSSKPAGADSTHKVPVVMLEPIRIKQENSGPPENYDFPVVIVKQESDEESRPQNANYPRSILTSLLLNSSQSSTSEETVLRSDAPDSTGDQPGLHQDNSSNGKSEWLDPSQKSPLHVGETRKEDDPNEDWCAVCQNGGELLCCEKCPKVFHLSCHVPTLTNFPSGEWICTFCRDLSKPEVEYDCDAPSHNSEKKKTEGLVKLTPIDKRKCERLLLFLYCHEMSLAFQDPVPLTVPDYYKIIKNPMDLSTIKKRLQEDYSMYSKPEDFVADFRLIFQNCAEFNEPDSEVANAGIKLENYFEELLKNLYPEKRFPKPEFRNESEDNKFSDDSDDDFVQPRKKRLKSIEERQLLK

Mitogen-activated protein kinase 1 (Homo sapiens), sequence (P28482 whole entry): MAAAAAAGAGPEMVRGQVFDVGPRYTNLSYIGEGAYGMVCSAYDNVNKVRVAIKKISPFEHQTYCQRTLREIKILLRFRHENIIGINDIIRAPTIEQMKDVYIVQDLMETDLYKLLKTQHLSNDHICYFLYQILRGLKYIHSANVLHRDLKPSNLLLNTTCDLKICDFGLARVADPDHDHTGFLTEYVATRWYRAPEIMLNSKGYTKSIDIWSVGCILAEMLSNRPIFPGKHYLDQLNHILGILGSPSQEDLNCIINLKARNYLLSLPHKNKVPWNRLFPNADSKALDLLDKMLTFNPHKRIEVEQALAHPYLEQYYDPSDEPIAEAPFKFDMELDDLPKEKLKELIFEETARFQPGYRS
Tyrosine-protein kinase ABL1 (Homo sapiens), sequence (P00519 whole entry): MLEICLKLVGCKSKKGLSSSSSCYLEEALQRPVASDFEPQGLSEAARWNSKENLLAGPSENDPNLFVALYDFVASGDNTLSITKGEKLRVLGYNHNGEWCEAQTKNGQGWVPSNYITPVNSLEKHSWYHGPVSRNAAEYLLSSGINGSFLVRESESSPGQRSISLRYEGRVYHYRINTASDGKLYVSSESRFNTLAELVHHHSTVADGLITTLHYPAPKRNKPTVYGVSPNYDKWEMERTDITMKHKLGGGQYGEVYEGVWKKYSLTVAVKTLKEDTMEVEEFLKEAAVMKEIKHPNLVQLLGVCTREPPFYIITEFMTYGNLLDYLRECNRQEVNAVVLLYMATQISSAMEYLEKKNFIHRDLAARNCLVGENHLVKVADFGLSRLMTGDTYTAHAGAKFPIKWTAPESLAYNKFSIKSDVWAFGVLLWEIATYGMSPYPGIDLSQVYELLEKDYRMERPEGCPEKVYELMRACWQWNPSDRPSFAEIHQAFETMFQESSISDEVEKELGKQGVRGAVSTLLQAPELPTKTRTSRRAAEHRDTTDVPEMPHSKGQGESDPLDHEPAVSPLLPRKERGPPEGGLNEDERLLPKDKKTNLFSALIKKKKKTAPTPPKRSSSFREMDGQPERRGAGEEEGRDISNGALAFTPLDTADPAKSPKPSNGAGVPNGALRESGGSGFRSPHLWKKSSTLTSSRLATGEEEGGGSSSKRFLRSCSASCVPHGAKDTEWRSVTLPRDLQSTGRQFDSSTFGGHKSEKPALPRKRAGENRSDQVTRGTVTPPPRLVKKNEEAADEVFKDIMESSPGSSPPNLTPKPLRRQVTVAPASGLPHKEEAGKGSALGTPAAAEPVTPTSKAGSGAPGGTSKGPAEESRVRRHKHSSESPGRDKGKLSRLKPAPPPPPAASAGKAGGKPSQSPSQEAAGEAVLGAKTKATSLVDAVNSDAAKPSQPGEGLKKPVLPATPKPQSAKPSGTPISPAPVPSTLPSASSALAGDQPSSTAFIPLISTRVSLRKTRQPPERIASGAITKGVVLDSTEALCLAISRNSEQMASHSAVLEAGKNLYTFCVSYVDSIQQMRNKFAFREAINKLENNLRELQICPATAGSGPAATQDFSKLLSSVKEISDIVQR

For `CNC(=O)c1cnc(N2CCC[C@H](N)C2)nc1Nc1cc(C(C)C)nc(C(C)C)c1`, the ΔTm is 0.5 °C in test [1]; -1.65 °C in test [2]; 0.07 °C in test [3]; 1.75 °C in test [4]; -0.33 °C in test [5]; 0.06 °C in test [6]. Moreover, the values for the ΔTm in test [7] and in test [8] were -0.12 °C and -1 °C, respectively.
With `Cc1ccc2c(c1)nc(/C=C/c1cccc3cccnc13)n2-c1cccc(OCCCN2CCN(C)CC2)c1`, the ΔTm was 0.62 °C in test [1]; -5.41 °C in test [2]; -0.28 °C in test [3]; -0.14 °C in test [4]; -0.72 °C in test [5]; 0.14 °C in test [6]. The values for the ΔTm in test [7] and in test [8] were -2.49 °C and 1.41 °C, respectively.
Regarding `Cn1nc(C(C)(C)C)cc1C(=O)NC(Cc1cccc(Cl)c1)C(=O)NCC#N` (stereo not given), the ΔTm is 0.37 °C in test [1]; -2.22 °C in test [2]; 0.71 °C in test [3]; 0.04 °C in test [4]; 0.23 °C in test [5]; 0.2 °C in test [6]. Moreover, the thermal shift (ΔTm) in test [7] is -1.33 °C; in test [8], 0.74 °C.
Take `C=C(C)[C@@H](CC=C(C)C)C[C@@]12C[C@@H](CC=C(C)C)C(C)(C)[C@@](CC=C(C)C)(C(=O)C(C(=O)c3ccc(O)c(O)c3)=C1O)C2=O`: the ΔTm in test [1] is 0.52 °C; in test [2], -5.01 °C; in test [3] it was -3.75 °C; in test [4], 0.51 °C; in test [5] it was -0.68 °C; in test [6], -6.65 °C. Moreover, the ΔTm in test [7] is 0.51 °C; in test [8] it was -0.01 °C.
For the molecule `NC(=O)C1CN(CCCCC(c2ccc(F)cc2)c2ccc(F)cc2)CCN1CC(=O)Nc1c(Cl)cc(N)cc1Cl` (stereo not given), the ΔTm in test [1] is -3.72 °C; in test [2], -1.03 °C; in test [3], -3.44 °C; in test [4] it was -5.13 °C; in test [5], -5.78 °C; in test [6] it was -8.93 °C. The results for the ΔTm in test [7] and in test [8] were -8.05 °C and 4.39 °C, respectively.
`Nc1c[nH]c(=O)c2cc(-c3ccccc3)sc12`: the ΔTm in test [1] was 0.27 °C; in test [2] it was -1.56 °C; in test [3], -0.22 °C; in test [4] it was 0.6 °C; in test [5], -0.86 °C; in test [6] it was 0.57 °C. For the same molecule, the values for the ΔTm in test [7] and in test [8] were -0.64 °C and -1.2 °C, respectively.
For `O=c1cc(-c2ccc(O)cc2)oc2c(CN3CCN(Cc4cccs4)CC3)c(O)cc(O)c12`, the ΔTm in test [1] was 2.39 °C; in test [2], -1.3 °C; in test [3], 1.5 °C; in test [4], -0.79 °C; in test [5], 2.99 °C; in test [6], -1.64 °C. Besides, the ΔTm worked out at 3.95 °C in test [7] and 2.2 °C in test [8].
Turning to `O=c1[nH][nH]c(=O)c2cc(OCc3ccsc3)ccc12`, the ΔTm in test [1] is 1.93 °C; in test [2], -2.87 °C; in test [3], 0.73 °C; in test [4] it was -0.03 °C; in test [5], 0.96 °C; in test [6] it was 0.65 °C. Also, the ΔTm is -1.5 °C in test [7] and 0.51 °C in test [8].
Take `CCOc1ccc2nc(-c3cccc(OCC(=O)NC(C)C)c3)nc(Nc3ccc(-c4cn[nH]c4)cc3)c2c1`: the ΔTm in test [1] was 0.09 °C; in test [2], -0.68 °C; in test [3], 0.3 °C; in test [4], -1.4 °C; in test [5], -0.35 °C; in test [6], -2.16 °C. Besides, the ΔTm in test [7] and in test [8] was 0 °C throughout.
Regarding `Cc1ccc(NC2=CC(=O)c3sc(C)nc3C2=O)cc1`, the ΔTm was 0.31 °C in test [1]; -1.66 °C in test [2]; 0.97 °C in test [3]; -0.17 °C in test [4]; -0.8 °C in test [5]; 0.04 °C in test [6]. The ΔTm in test [7] was -0.65 °C; in test [8], -1.44 °C.
In the case of `Cc1ccc(C(=O)Nc2ccc(S(=O)(=O)O)c3cc(S(=O)(=O)O)cc(S(=O)(=O)O)c23)cc1NC(=O)c1cccc(NC(=O)Nc2cccc(C(=O)Nc3cc(C(=O)Nc4ccc(S(=O)(=O)O)c5cc(S(=O)(=O)O)cc(S(=O)(=O)O)c45)ccc3C)c2)c1`, the ΔTm was 0.88 °C in test [1]; -5.41 °C in test [2]; -2.98 °C in test [3]; -1.4 °C in test [4]; -0.55 °C in test [5]; -0.68 °C in test [6]. For the same molecule, the ΔTm in test [7] is 0 °C; in test [8], -1.19 °C.
For `CC(C)(CNC(=O)c1cccc(-c2noc(C(F)(F)F)n2)c1)c1coc(-c2ccccc2)n1`, the ΔTm in test [1] was 0.61 °C; in test [2], -3.84 °C; in test [3], 0.39 °C; in test [4], 0.45 °C; in test [5], -8.42 °C; in test [6], -3.6 °C. Further, the ΔTm in test [7] was -2.8 °C; in test [8], -1.82 °C.
Turning to `CC(C)c1c(-c2ccccc2)[nH]c2c(C#N)cnn2c1=O`, the ΔTm in test [1] is 0.72 °C; in test [2], -2.81 °C; in test [3] it was 0.4 °C; in test [4] it was -0.22 °C; in test [5] it was -0.15 °C; in test [6], 0.17 °C. The results for the ΔTm in test [7] and in test [8] were -1.64 °C and -0.06 °C, respectively.
Turning to `Cc1cc(/N=N/c2ccc3c(c2)CCC(=O)N3)c(N)cc1O`, the thermal shift (ΔTm) was 2.28 °C in test [1]; -0.4 °C in test [2]; -0.28 °C in test [3]; 0.68 °C in test [4]; -0.3 °C in test [5]; 0.09 °C in test [6]. Besides, the ΔTm was -0.6 °C in test [7] and -0.66 °C in test [8].
As for `CCCC(NC(=O)C(CC(C)C)NC(=O)OCc1ccccc1)C(=O)C(=O)NCc1ccccn1` (racemic), the shift in melting temperature (ΔTm) in test [1] is 0.33 °C; in test [2], -1.67 °C; in test [3], -0.66 °C; in test [4] it was 0.03 °C; in test [5], -0.68 °C; in test [6] it was -0.49 °C. The values for the ΔTm in test [7] and in test [8] were -1.04 °C and -0.95 °C, respectively.
